Bioassay records: PubChem, National Center for Advancing Translational Sciences (NCATS)
Cycloheximide cs – Cycloheximide Counterscreen for Small Molecule Inhibitors of Shiga Toxin. 300,000 compounds, 12% hits. max response, %. cell reporter, cycloheximide protein synthesis inhibition counterscreen; in the data active = max response mostly above about 13%, no sharp cut-off; inactive = mostly below about 14%; note: read at 38.3 µM for the half of the compounds with a filed dose; 0% is about no effect
SARS PLP yeast – qHTS of Yeast-based Assay for SARS-CoV PLP | S. cerevisiae expressing SARS-CoV PLpro, growth rescue | Potency, µM (series often up to 32.9 µM), for inactives: top-dose activity, positive = growth rescue, most hits filed as activators | 330,000 compounds, 0.19% hits | AID 485353, 2010; note: potency is the fitted concentration of half-maximal effect; 0% is about no effect; nearly all actives have a fitted effect of over 55% in size
Shiga toxin inh – A qHTS for Small Molecule Inhibitors of Shiga Toxin. Vero cells, Shiga toxin protein synthesis inhibition reporter. inhibition, % at 38.7 µM. AID 2315, 2010. 290,000 compounds, 9.2% hits; in the data active = inhibition mostly above about 28%, no sharp cut-off; inactive = mostly below about 43%; note: 0% is about no effect
NS1 function inh – qHTS Assay for Inhibitors of Influenza NS1 Protein Function; 270,000 compounds, 0.4% hits; AID 2326, 2010; Potency, µM (top dose mostly 46.1 µM), without a hit: at the highest dose activity, positive = more growth; note: potency is the fitted concentration of half-maximal effect; actives are rising curves; nearly all actives have a fitted effect of over 50% in size
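Read-out: OD600 growth recovery of NS1-expressing budding yeast. Cells grown overnight at 30C in -URA glucose medium, washed, resuspended and diluted 1:100 in 2% galactose assay medium, pH 6.0. Same strain lacking NS1 served as positive control.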
The depositor's hits bear a star. A selection: hits, their analogues and other compounds. The true share with any hit is near 12%. Unless noted, calls come from the whole dose curve.

Screening O=C(COc1ccc(Cl)cc1Br)Nc1ccncc1 returned Cycloheximide cs 57.6*, SARS PLP yeast -20.8%, Shiga toxin inh 46.9* and NS1 function inh -52.7%.
`COc1ccc(C(=O)c2ccccc2)c(O)c1` gave Cycloheximide cs 25.8*, SARS PLP yeast -2.8%, Shiga toxin inh active and NS1 function inh 4.2%.
Screening CC(C)OCCCNC(=O)CN1C(=O)/C(=C/c2ccccc2)Sc2ccccc21 returned Cycloheximide cs -2.2, SARS PLP yeast -4.9%, Shiga toxin inh -0.2 and NS1 function inh -17.5%.
Screening CC(C)c1ccc(NC(=O)NC2CCN(CC(=O)Nc3cccc4ccccc34)CC2)cc1 returned Cycloheximide cs -2.5, SARS PLP yeast 0.4%, Shiga toxin inh -14.9 and NS1 function inh 9.5%.
Cn1c(=O)c2c(nc(Cc3ccc(N)cc3)n2C)n(C)c1=O was read as Cycloheximide cs 0.6, SARS PLP yeast -1.1%, Shiga toxin inh -6.7 and NS1 function inh 3.7%.
`CCOC(=O)N1CCN(Cc2nc(-c3cccc(Cl)c3)no2)CC1` gave Cycloheximide cs -3.0, SARS PLP yeast -3.7%, Shiga toxin inh 7.4 and NS1 function inh -2.7%.
`Cc1cccc(NC(=S)N/N=C/c2cccc(O)c2)c1C` gave Cycloheximide cs 19.0*, SARS PLP yeast -1.6%, Shiga toxin inh 22.6 and NS1 function inh -4.7%.
Screening Cc1ccc2[nH]c(C)c(CN(C)C3CCN(C)CC3)c(=O)c2c1 returned NS1 function inh -2.3%.
For Cc1c(C(=O)N2c3ccccc3CC2C)oc2ccccc12 (stereo not given) the results were Cycloheximide cs 41.6*, SARS PLP yeast -19.4%, Shiga toxin inh 165.6* and NS1 function inh -89.0%.
`COc1ccc([C@@H](Nc2ccccn2)c2cc(C(C)(C)C)cc(C(C)(C)C)c2O)cc1` gave NS1 function inh -0.6%.
Screening COc1cccc(C(=O)Nc2ccc(C(F)(F)F)n(C)c2=O)c1 returned Cycloheximide cs 34.6*, SARS PLP yeast -29.8%, Shiga toxin inh 50.5* and NS1 function inh -5.4%.
Screening COc1ccc(CCN2C(=O)C3CC(C)=C(C)CC3C2=O)cc1OC (stereo not given) returned Cycloheximide cs -3.6, SARS PLP yeast -2.1%, Shiga toxin inh -6.7 and NS1 function inh -10.5%.
For COc1ccc(O)c(C(=O)c2cnc3onc(C)c3c2)c1 the results were Cycloheximide cs 21.3*, SARS PLP yeast -1.4%, Shiga toxin inh 17.5 and NS1 function inh -9.5%.
Screening CCOC(=O)C1(CCc2ccccc2)CCN(C(=O)CCn2cnnn2)CC1 returned Cycloheximide cs 12.1*, SARS PLP yeast -2.2%, Shiga toxin inh 20.6 and NS1 function inh -1.1%.
CS(=O)c1ccccc1-c1nc(-c2cccc(Cl)c2)no1 (stereo not given) was read as Cycloheximide cs 53.0*, SARS PLP yeast -3.6% and Shiga toxin inh 35.5.
CC1=NN(c2ccc(C)cc2)C(=O)/C1=C\C=C\c1ccccc1 was read as Cycloheximide cs -1.1, SARS PLP yeast -6.1%, Shiga toxin inh 3.0 and NS1 function inh 7.7%.
For CC(C)Oc1cccc(C(=O)Nc2ccc(CN3CCOCC3)cc2)c1 the results were Cycloheximide cs 15.7*, SARS PLP yeast 0.8%, Shiga toxin inh 17.7 and NS1 function inh -5.0%.
`Cc1noc(C)c1COc1cccc(C(=O)OCCOc2ccc(F)cc2)c1` gave Cycloheximide cs 26.0*, SARS PLP yeast -7.8%, Shiga toxin inh 51.9* and NS1 function inh -5.3%.
`O=C1CCCN1CCCN=c1c([N+](=O)[O-])nn(-c2ccc(Cl)cc2)n1O` gave Cycloheximide cs 12.8, SARS PLP yeast -0.8%, Shiga toxin inh 29.0 and NS1 function inh -6.7%.
For COc1cccc(CSc2nnc(-c3ccco3)n2C)c1 the results were Cycloheximide cs 39.6*, SARS PLP yeast 1.2%, Shiga toxin inh 41.5 and NS1 function inh -69.5%.
For Cc1cccc(NC(=S)NC(=O)/C=C/c2ccco2)c1 the results were Cycloheximide cs 10.0, SARS PLP yeast -1.3%, Shiga toxin inh 31.7 and NS1 function inh 14.5%.
For COc1ccc(O)c(-c2cn[nH]c2-c2cccs2)c1 the results were Cycloheximide cs -1.6, SARS PLP yeast -2.1%, Shiga toxin inh -7.8 and NS1 function inh 8.5%.
`COc1ccc(C(=O)On2c(-c3ccc(Br)cc3)nc3ccccc3c2=O)cc1` gave Cycloheximide cs 31.9*, SARS PLP yeast -30.5%, Shiga toxin inh 92.8* and NS1 function inh -46.7%.
`COC(=O)c1ccc(NC(=S)NC(=O)c2c(Cl)cnn2C)cc1` gave Cycloheximide cs 3.5, SARS PLP yeast 17.8%, Shiga toxin inh 7.8 and NS1 function inh -2.9%.
Screening Nc1ncnc2c1nc(N1CCCCC1)n2[C@@H]1O[C@@H]2COP(=O)(O)O[C@H]2[C@H]1O returned Cycloheximide cs -6.9 and Shiga toxin inh -13.0.
COCCn1c(C)cc(C2=NNC(=Nc3ccccc3)SC2)c1C was read as Cycloheximide cs 23.4*, SARS PLP yeast 4.1%, Shiga toxin inh 34.3 and NS1 function inh 13.9%.
Screening CCC(C)NC(=S)Nc1ccc(C(=O)OC)cc1 (stereo not given) returned Cycloheximide cs 25.8*, SARS PLP yeast -0.3%, Shiga toxin inh 56.1* and NS1 function inh -1.4%.
`O=C(NN=C1CCCC1)c1cccc(Br)c1` gave Cycloheximide cs 25.8*, SARS PLP yeast -5.8%, Shiga toxin inh 86.6* and NS1 function inh -0.8%.
CCN(CC(=O)Nc1ccccc1OC)C(=O)c1ccc(NS(=O)(=O)c2ccc(C(C)=O)cc2)cc1 was read as Cycloheximide cs -1.2, SARS PLP yeast -7.4%, Shiga toxin inh 1.4 and NS1 function inh -16.5%.
Screening Cc1ccc(NC(=O)/C(=C\C=C\c2ccccc2)NC(=O)c2ccccc2)cc1 returned Cycloheximide cs 11.4, SARS PLP yeast 6.0%, Shiga toxin inh 14.9 and NS1 function inh inconclusive.
For Cc1ccc(-c2cc(-c3ccccc3)no2)c(O)c1 the results were Cycloheximide cs 43.1*, SARS PLP yeast 8.3%, Shiga toxin inh -0.1 and NS1 function inh -9.2%.
For CCN(CC)c1ccc(/C=C(\C#N)C(N)=O)cc1 the results were Cycloheximide cs 28.8*, SARS PLP yeast -2.1%, Shiga toxin inh 71.1 and NS1 function inh -10.5%.
For O=C(c1cnn(-c2ccccc2)c1)c1cc(F)ccc1O the results were Cycloheximide cs 43.5*, SARS PLP yeast -0.7%, Shiga toxin inh 82.7* and NS1 function inh -3.1%.
For Cc1ccc(CN=c2c([N+](=O)[O-])nn(-c3ccc4c(c3)OCCO4)n2O)cc1 the results were Cycloheximide cs 72.8*, SARS PLP yeast -89.4%, Shiga toxin inh 164.5* and NS1 function inh -19.5%.
`Cc1ccc2c(c1)N(C(=O)CCC(=O)NCc1cccnc1)CC(C)O2` (stereo not given) gave Cycloheximide cs -3.7, SARS PLP yeast -9.8%, Shiga toxin inh 1.6 and NS1 function inh -12.0%.
`Cc1ccccc1-c1nnc(SCC(=O)N2CCCC2)o1` gave Cycloheximide cs 44.4*, SARS PLP yeast -1.9%, Shiga toxin inh 79.6* and NS1 function inh -22.5%.
